From PubChem BioAssay
Hits are enriched below; roughly 4.3% of the tested compounds scored in any of these assays.
GLP-1R inv ag – GLP-1 receptor (human) inverse agonism | P43220 | HEK293 GLP-1R CRE-luciferase, luminescence, 24 h; GLP-1R form is constitutively active | Potency, µM (top dose mostly 38.3 µM), usual class: inhibitors | 410,000 compounds, 1.6% hits; further: nearly all actives have a fitted effect of over 55% in size
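Cells are plated, allowed 12 hours at 37 deg C, then treated with compounds for 24 hr before luciferase detection reagent is added and luminescence is read after 12 min at room temperature. The HEK293 line carries constitutively active GLP-1R with a cAMP-responsive reporter.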
GLP1R ag – GLP-1 receptor (human) agonism | Potency, µM (top dose mostly 45.6 µM), usual class: activators | HEK293 GLP-1R CRE-luciferase, luminescence, 4-6 h; cells express a hypersensitive GLP-1R form | 380,000 compounds, 0.007% hits | AID 624172 | P43220
D3 antag – D3 dopamine receptor (human) antagonism; max response, negative = inhibition, %; 360,000 compounds, 2.5% hits; D3R cells, DiscoveRx beta-arrestin luminescence, antagonist mode; stronger effect = lower value; P35462; AID 652054; in the data active means max response below about -50%; inconclusive means no clear call, values can overlap the other calls
Target sequence (P35462 whole entry, looked up): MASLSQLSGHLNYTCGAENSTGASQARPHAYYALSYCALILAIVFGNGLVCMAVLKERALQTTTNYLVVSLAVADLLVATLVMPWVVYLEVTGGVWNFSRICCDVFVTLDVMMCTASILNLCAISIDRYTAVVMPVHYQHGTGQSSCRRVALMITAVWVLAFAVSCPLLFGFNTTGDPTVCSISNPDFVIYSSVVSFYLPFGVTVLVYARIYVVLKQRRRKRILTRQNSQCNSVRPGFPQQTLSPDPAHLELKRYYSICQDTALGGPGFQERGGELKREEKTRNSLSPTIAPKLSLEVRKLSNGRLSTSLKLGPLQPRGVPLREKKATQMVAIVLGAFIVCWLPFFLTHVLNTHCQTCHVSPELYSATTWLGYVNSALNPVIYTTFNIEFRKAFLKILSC
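Cells plated overnight at 1500 cells/well, then exposed to library compounds with dopamine controls for 90 minutes at 37 degrees C. DiscoveRx reagent added for 30–60 minutes at room temperature; luminescence read, quantitative HTS format.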
D3 ag – agonists of human D3 dopamine receptor. P35462. D3R DiscoveRx beta-arrestin cells, luminescence, 90 min. max activation, %. 410,000 compounds, 0.58% hits; in the data active means max activation above about 30%
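Cells at 1500/well, incubated overnight, then treated with pinned compounds (dopamine as control) for 90 min at 37 degrees C. DiscoveRx reagent added for 30 - 60 minutes at room temperature; luminescence read.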
Numbers stand for hits. Unless noted, the call rests on the fitted dose curve; in most records, active means well fitted curve in the direction sought with a large enough effect; inconclusive means small, poorly fitted or top-dose-only effect, or another doubt; inactive means no such curve, though single readings can be large; an effect the other way counts as inactive or inconclusive.

Screening COC(=O)c1cccc(Nc2c(-c3cc(Br)ccc3O)nc3nc[nH]n23)c1 returned GLP-1R inv ag inactive and D3 ag inactive.
`O=C1N(CN2CCN(c3cccc(Cl)c3)CC2)c2ccccc2C12OCCCO2` gave GLP-1R inv ag inconclusive, GLP1R ag inactive, D3 antag -83 and D3 ag inactive.
COc1ccc(-c2nc(-c3ccccc3)c(-c3cc([N+](=O)[O-])ccc3C)[nH]2)cc1OC was read as GLP-1R inv ag 5.6µM, GLP1R ag inactive, D3 antag inactive and D3 ag inactive.
`Cc1cccc(N2C(S)=C(C#N)C(=O)NC2c2cccs2)c1` (configuration not stated) gave GLP-1R inv ag inactive, GLP1R ag inactive, D3 antag inactive and D3 ag inactive.
COc1ccc(/C=N/N2CCOCC2)cc1Cn1nc(C)c([N+](=O)[O-])c1C was read as GLP-1R inv ag inactive, GLP1R ag inactive, D3 antag inactive and D3 ag inactive.
Screening COc1cc(C=O)ccc1OCCCOc1ccccc1[N+](=O)[O-] returned GLP-1R inv ag inactive, GLP1R ag inactive, D3 antag inactive and D3 ag inactive.
For COc1cc(OC)c(OC)cc1/C=C/C(=O)c1ccc(NS(=O)(=O)c2ccc(C)cc2)cc1 the results were GLP-1R inv ag inconclusive, GLP1R ag inactive, D3 antag inactive and D3 ag 31.
For CN(C(=S)Nc1ccccc1F)C1(c2ccccc2Cl)CCCCC1=O (configuration not stated) the results were GLP-1R inv ag inactive, GLP1R ag inactive, D3 antag inactive and D3 ag 30.
`CCC(=O)N1CCc2cc(S(=O)(=O)NC(Cc3ccccc3)C(=O)Nc3ccccc3C)ccc21` (configuration not stated) gave GLP-1R inv ag inactive and D3 ag inactive.
For CSc1ccc(-c2nc3ccc(C)cn3c2Nc2ccccc2C)cc1 the results were GLP-1R inv ag inactive, GLP1R ag inactive and D3 ag inactive.
`COc1ccc(CCN2C(=O)N(c3ccc(F)cc3)C(=O)C2CC(=O)Nc2ccc(OC)cc2)cc1` (configuration not stated) gave GLP-1R inv ag inactive and D3 ag inactive.
For Fc1ccccc1N1CCN(CCCNc2ccc3nncn3n2)CC1 the results were GLP-1R inv ag inactive, GLP1R ag inactive, D3 antag -61 and D3 ag 46.
Screening CC(=O)N(CCC(Cc1ccccc1)c1ccc2c(c1)OCO2)Cc1ccc(Cl)cc1 (configuration not stated) returned GLP-1R inv ag 11µM, GLP1R ag inactive, D3 antag inconclusive and D3 ag inactive.
For CC(=O)c1ccc(S(=O)(=O)N2CCN(CCOc3ccccc3)CC2)cc1 the results were GLP-1R inv ag inconclusive, GLP1R ag inactive, D3 antag -59 and D3 ag inactive.
Cc1ccc(N2CCN(CC(O)COc3cccc(C)c3)CC2)cc1 (configuration not stated) was read as GLP-1R inv ag inconclusive, GLP1R ag inactive, D3 antag inconclusive and D3 ag inactive.
Screening CCOC(=O)c1noc2ncn(CC(=O)O)c(=O)c12 returned GLP-1R inv ag inconclusive and D3 ag inactive.
`CC1CCOC2(O1)C(=O)N(CN1CCN(c3ccccc3F)CC1)c1ccccc12` (configuration not stated) gave GLP-1R inv ag inactive, GLP1R ag inactive, D3 antag -54 and D3 ag inactive.
COc1nnc(-c2ccc(N3CCOCC3)c(NC(C)=O)c2)c2ccccc12 was read as GLP-1R inv ag inactive, GLP1R ag inactive, D3 antag -52 and D3 ag inactive.
`CC(C)(C)NC(=O)c1ccc2c(c1)C1C3CCC(C3)C1C(c1ccccc1)N2` (configuration not stated) gave GLP-1R inv ag 2.82µM, GLP1R ag inactive, D3 antag inactive and D3 ag inactive.
`CCc1cccc(OCCOCCN2CCCC2)c1` gave GLP-1R inv ag inactive, GLP1R ag inactive, D3 antag -71.1 and D3 ag inactive.
CCCCOC(=O)c1ccc(NC(=S)NC(=O)c2c(Cl)cnn2C)cc1 was read as GLP-1R inv ag inconclusive, GLP1R ag inactive, D3 antag -85.0 and D3 ag inactive.
For COc1cc2c(cc1NS(=O)(=O)c1cccc(C#N)c1)n(C)c(=O)n2C the results were GLP-1R inv ag inactive and D3 ag inactive.
O=C(COc1c(Br)cc(Br)c2cccnc12)N1CCCCC1 was read as GLP-1R inv ag inconclusive, GLP1R ag inactive, D3 antag inactive and D3 ag inactive.
For CN(CC(=O)Nc1cccc(C#N)c1)Cc1ccc(Cl)cc1 the results were GLP-1R inv ag inconclusive, GLP1R ag inactive, D3 antag -74 and D3 ag inactive.
For Cc1ccc(C(=O)c2cn(Cc3ccc(Cl)cc3)c3nc(C)ccc3c2=O)cc1 the results were GLP-1R inv ag inactive and D3 ag inactive.
`Cc1cccc(NC(=S)N/N=C/c2ccc([N+](=O)[O-])s2)c1` gave GLP-1R inv ag inconclusive, GLP1R ag inactive, D3 antag -97 and D3 ag inactive.
Screening O=C(Nc1ccc(Br)cc1F)c1ncoc1-c1ccco1 returned GLP-1R inv ag inactive and D3 ag inactive.
COc1cc(/C=C/c2ccc3cccc(O)c3n2)cc(Cl)c1OC was read as GLP-1R inv ag inconclusive, GLP1R ag inactive, D3 antag -52 and D3 ag inactive.
`CCOCC(=O)Nc1c(C(=O)Nc2ccc(OC)cc2OC)oc2ccccc12` gave GLP-1R inv ag inactive, GLP1R ag inactive, D3 antag inactive and D3 ag 73.4.
`COc1ccc(CCNc2oc(COc3ccccc3)nc2C#N)cc1` gave GLP-1R inv ag inconclusive, GLP1R ag inactive, D3 antag inactive and D3 ag inactive.
For CN(CCC(=O)Nc1ccc2c(c1)OCO2)Cc1ccccc1 the results were GLP-1R inv ag inactive, GLP1R ag inactive, D3 antag -73 and D3 ag inactive.
CSc1ccc(C2C(C#N)=C(N)Oc3c2ccc(=O)c2c(C)oc(C)c32)cc1 (configuration not stated) was read as GLP-1R inv ag inactive, GLP1R ag inactive, D3 antag -51 and D3 ag inactive.
`S=c1[nH]nc(Cc2cccc3ccccc23)n1-c1ccccc1` gave GLP-1R inv ag inactive, GLP1R ag inactive, D3 antag -51 and D3 ag inactive.
Screening CCn1c(CC(=O)Nc2ccc(Cl)c(Cl)c2)nnc1SCc1ccc(C)cc1 returned GLP-1R inv ag inactive, GLP1R ag inactive, D3 antag -93.0 and D3 ag inactive.
`COc1cc(OC)c(N(C)C(=O)c2c(C)oc3ncnc(N4CCCCC4)c23)cc1Cl` gave GLP-1R inv ag inactive and D3 ag inactive.
COc1ccc(-c2nc(-c3cccc(C)c3)no2)cc1OC was read as GLP-1R inv ag inactive, GLP1R ag inactive, D3 antag inactive and D3 ag 64.6.
Cc1cccc(CSCCNC(=O)CN(c2ccccc2)S(=O)(=O)N(C)C)c1 was read as GLP-1R inv ag inactive and D3 ag inactive.
For Nn1c(Cc2cccc3ccccc23)n[nH]c1=S the results were GLP-1R inv ag inactive, GLP1R ag inactive, D3 antag inactive and D3 ag inactive.
